Source: PubChem BioAssay
Compounds with a hit are over-represented: about 4.1% of the library has one in this group of screens.
hgDAF12 agonist: activates the H. glycines DAF-12 receptor ligand-binding domain | AID 687014 | HEK293 GAL4-hgDAF12 UAS-luciferase reporter, agonist luminescence; normalized to butyrate control | 1.8% of 370,000 active | activation, % at 6.8 µM;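 active = activation above a cutoff set at the mean of all screened compounds plus 3 SD, cut at about 10% in these data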
ssDAF12 agonist: activators of S. stercoralis DAF-12 nuclear receptor; activation, % at 6.8 µM; 1% of 370,000 active; HEK293 ssDAF-12/GRIP1 lit1-tk-luc reporter, luminescence; % of 3 µM dafachronic acid response;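 active = activation above the mean over all tested compounds plus 3 SD, cut at about 0.9% in these data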
DAX1 inh-1: inhibits human nuclear receptor DAX1; inhibition, % at 6.75 µM; 0.99% of 340,000 active; HEK293 Gal4-DAX1 luciferase reporter, luminescence; P51843; AID 504766;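 active = inhibition above the mean over all tested compounds plus 3 SD, cut at about 4.2% in these data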;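 also: inhibition shows as a rise in luminescence from relieved DAX1 repression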
Target sequence (P51843 207-470 limits assumed): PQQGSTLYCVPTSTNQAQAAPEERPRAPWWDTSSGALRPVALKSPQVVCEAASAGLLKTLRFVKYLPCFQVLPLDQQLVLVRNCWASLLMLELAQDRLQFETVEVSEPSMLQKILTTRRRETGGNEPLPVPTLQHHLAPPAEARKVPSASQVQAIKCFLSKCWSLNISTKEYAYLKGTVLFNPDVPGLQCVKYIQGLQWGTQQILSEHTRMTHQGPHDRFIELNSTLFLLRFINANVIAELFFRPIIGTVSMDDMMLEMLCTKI
DAX1 inh-2: blocks DAX1 repression of SF-1 activated StAR promoter; inhibition, % at 6.8 µM; 1.1% of 370,000 active; AID 652010; HEK293T StAR-luciferase reporter, SF-1/DAX-1 repression relief;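 active = inhibition above the mean over all tested compounds plus 3 SD, cut at about 3.6% in these data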;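 also: higher inhibition means more luminescence from relief of DAX-1 repression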
hcDAF-12 act: H. contortus DAF-12 activation, primary screen. HEK293 hcDAF-12 lit1-tk-luc reporter, luminescence; 0% DMSO, 100% Δ7-dafachronic acid. activation, % at 6.8 µM. 1.4% of 370,000 active;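 active = activation above the mean of all tested compounds plus 3 SD, cut at about 5.5% in these data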
Of the large screens only hits and unclear results are named; the others gave an inactive call.

CC(Sc1nc2ccccc2s1)C(=O)N1CCOCC1 (stereo unspecified)	ssDAF12 agonist 1.2
Cc1ccc(C)c(NC(=S)NNC(=O)c2cc3c(s2)CCC(C)C3)c1 (stereo unspecified)	none
O=C(C[n+]1cccc2ccccc21)c1ccc([N+](=O)[O-])cc1	ssDAF12 agonist 1.3
O=C(Nc1ccc2c(c1)OCO2)c1c(F)cccc1F	hgDAF12 agonist 12.6
O=C(Nc1nc2ccc(Cl)cc2s1)C1CCCO1 (stereo unspecified)	none
COC(=O)[C@]12C[C@H](CC(=O)NCc3ccc(C)o3)C(=O)N(Cc3ccc4c(c3)OCO4)C1=C[C@H](COCc1ccccc1)O[C@@H]2C	none (no result: DAX1 inh-1)
COc1ccc(NC(=O)c2cc3ccccc3oc2=O)c(OC)c1	hgDAF12 agonist 11.0
Cc1cc(C2=NNC(=Nc3ccccc3)SC2)c(C)n1C	DAX1 inh-1 5.4
COc1ccccc1NC(=O)Cn1nnc(-c2ccccc2NS(=O)(=O)c2ccccc2)n1	none
C=CCN1C(=O)S/C(=C\c2ccc(N3CCOCC3)cc2C)C1=O	DAX1 inh-1 4.2
COc1ccc(OCC(=O)C2CC2)c(C#N)c1	DAX1 inh-1 7.2
C=CCCC1(CCC)C(=O)/C(=C(\O)c2ccccc2)C(=O)C(CCC)=C1OC (stereo unspecified)	none (no result: DAX1 inh-1)
O=S(=O)(c1ccc(F)cc1)N1CCN(c2ccccn2)CC1	ssDAF12 agonist 1.6
CCOC(=O)OCC(=O)C1(O)CCC2C3CCC4=CC(=O)CCC4(C)C3C(O)CC21C (stereo unspecified)	none
FC(F)(F)c1ccccc1CN1CCCc2nc(-c3ccc(Br)cc3)ccc21	ssDAF12 agonist 2.6 (no result: DAX1 inh-1)
COc1ccc(N(CC(=O)Nc2cc([N+](=O)[O-])ccc2C)S(C)(=O)=O)cc1OC	ssDAF12 agonist 1.3
Cc1ccc(S(=O)(=O)N2C[C@H]3C(=O)C[C@@H](c4ccc(Cl)cc4)N(S(=O)(=O)c4ccccc4C)[C@H]3C[C@H]2c2ccccc2)cc1	none
Cc1[nH]n(-c2ccccc2)c(=O)c1/C=N/N(C)c1ccccc1	ssDAF12 agonist 1.8
Cc1cc(C)n(C(=O)Cn2nc(C)c(Br)c2C)n1	none
Cc1cccn2cc(CSc3ccccc3N)nc12	hgDAF12 agonist 12.0, DAX1 inh-2 4.0
O=C(CNc1ccccc1)Nc1ccc(F)cc1	hgDAF12 agonist 10.9, ssDAF12 agonist 0.9
CCN(CC)C(=O)c1sc2nc(-c3ccc(OC)cc3)cn2c1C	hgDAF12 agonist 13
Cn1c(-c2ccc(Br)o2)nc2cc(Br)ccc21	DAX1 inh-1 4.5
COc1cc(Cl)ccc1OCc1cc(C(=O)N(C)CC2CCCCO2)no1 (stereo unspecified)	hgDAF12 agonist 12
COc1cccc(NC(=O)Cn2nnc(C(=O)Nc3ccccc3)c2N)c1	none
CC1=NN(c2ccccc2)C(=O)C1N=Nc1ccc(N)cc1 (stereo unspecified)	none
O=C(Nc1ccc(N2CCOCC2)c(Cl)c1)c1ccc(-n2cnnc2)cc1	none
CN(C(=O)CNC(=O)c1ccccc1OCC(=O)Nc1ccc(I)cc1)c1ccccc1	none (no result: DAX1 inh-1)
COCCn1c(SCC(=O)Nc2cc(C)on2)nc2c([nH]c3ccccc32)c1=O	none
Cc1csc2c(=O)sc(NC(=O)c3ccc(F)cc3Cl)nc12	none
C#CCN1C(=O)[C@]2(OCCC=C[C@H]2C)c2cc(OC)ccc21	none (no result: DAX1 inh-1)
Cc1ccccc1N(C(=O)CNC(=O)c1ccco1)C(C(=O)NC1CCCCC1)c1cccnc1 (stereo unspecified)	none
CC(=O)OCC(=O)C1(O)CCC2C3CCC4=CC(=O)CCC4(C)C3C(O)CC21C (stereo unspecified)	DAX1 inh-2 3.7
O=C1C2C3c4ccccc4C(c4ccccc43)[C@@H]2C(=O)N1c1nc(-c2ccccc2)cs1 (stereo partly specified)	DAX1 inh-1 5.0
COC(=O)c1ccccc1NC(=O)NCc1ccncc1	ssDAF12 agonist 6.6
CN(C)c1ccc(C=NNC(=S)Nc2ccc(F)cc2)cc1	hgDAF12 agonist 11.4, DAX1 inh-1 5.0
O=C1CCCC(=O)C1=C1SCCCS1	DAX1 inh-1 4.5
CC(COc1ccc(CC#N)cc1)CN1CCC(C(O)(c2ccccc2)c2ccccc2)CC1 (stereo unspecified)	none (no result: DAX1 inh-1)
CCCCCCc1ccc(-c2ncc(N)cn2)cc1	hgDAF12 agonist 11
CCC(=O)NCCc1nc2cc(NC(=O)c3ccc(Cl)cc3)ccc2n1C	none
COC(=O)N/N=C1\CCCc2c(C)cc(C)cc21	DAX1 inh-1 4.3
O=C1c2ccccc2C(=O)N1Cc1ccco1	none
N#Cc1ccc2nc(-c3ccc(CN4CCC5(CC4)CNc4ccccc45)cc3)c(-c3ccccc3)nc2c1	none (no result: DAX1 inh-1)
Cc1cccc(C)c1NC(=O)CN(c1c(C)cccc1C)S(C)(=O)=O	DAX1 inh-1 5.0
CCOc1ccc2nc(SCc3ccc(F)cc3)sc2c1	none
CSc1nc2ccc(NC(=O)c3cccs3)cc2s1	hgDAF12 agonist 11
COc1ccccc1CC1S/C(=N/N=C/c2ccco2)NC1=O (stereo unspecified)	none
S=C(c1ccccc1)N1CCSCC1	none
CCc1nc2ccc(C(=O)N(C)CC(=O)Nc3ccc(F)c(F)c3F)cc2nc1CC	none
Cc1cc(NC(=O)CSc2nc(C3CC3)nc3sc(C)c(C)c23)no1	none
O=C1c2ccccc2NC(c2ccc(Br)o2)N1O (stereo unspecified)	none
O=C(C(=O)N1CCC(CNS(=O)(=O)c2cc(C(F)(F)F)cc(C(F)(F)F)c2)CC1)c1cc2ccccc2o1	none (no result: DAX1 inh-1)
Cc1ccc(/C=N/N2CCN(c3ccccn3)CC2)o1	DAX1 inh-1 4.7
Nc1ccn([C@@H]2O[C@H](C(=O)N[C@H](Cc3ccccc3)C(=O)N3CCSC3)[C@@H](O)[C@H]2O)c(=O)n1	none (no result: DAX1 inh-1)
C=CC[C@@H]1NN2C(=O)[C@@H](C)[C@@H]3c4ccccc4C=NN3[C@@H]2c2ccccc21	none (no result: DAX1 inh-1)
Cc1cccc(-c2nsc(SCC(=O)N3CCCC3)n2)c1	hgDAF12 agonist 12.8
CN(C)c1ccc(N=Nc2cccc(F)c2)cc1	hgDAF12 agonist 11.0, ssDAF12 agonist 1.4, hcDAF-12 act 5.6
O=C(Nc1nnc(SCc2ccccn2)s1)C1CC(=O)N(c2ccccc2)C1 (stereo unspecified)	DAX1 inh-1 6.5
CC(=O)c1cccc(Nc2nc(-c3cccnc3)cs2)c1	none
COC(=O)Cc1nnn2c1[C@H](C)[C@@H](OC)c1ccccc1-2	none (no result: DAX1 inh-1)
COC(=O)c1c(C)oc(C)c1S(=O)(=O)N1CCCC1	DAX1 inh-1 4.4
O=C(CCSCCc1ccccn1)Nc1ccc(Br)cc1F	ssDAF12 agonist 2.0
O=C(Nc1ccc([N+](=O)[O-])cc1)C(Cc1ccccc1)N1C(=O)c2cccc3cccc(c23)C1=O (stereo unspecified)	ssDAF12 agonist 1.4
CCN(CC)c1ccc(NC(=O)Nc2ccccc2)cc1	hgDAF12 agonist 12
Cc1ccc2nc(N3CCOCC3)c(C=O)cc2c1	DAX1 inh-1 8.2
